Assay results reported in PubChem BioAssay AID624330 (Southern Research Specialized Biocontainment Screening …, 2012).
Several values for one entry are separate records, joined by “and”; a condition that tells them apart may be missing. Identical values can stand only once. Among all 340,000 compounds or so, about 2,100 (0.62%) were called active.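 Rule for the calls: active = first-screen hits whose inhibition reached a set limit at any dose in the follow-up dose series; inconclusive = inhibition above the set first-screen limit but never retested; inactive = the rest.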 Only a sample is shown. Potency and affinity values are given separately.

What follows are molecules tested against Rac GTPase-activating protein 1 (Homo sapiens) (UniProt Q9H0H5) (assay: MgcRacGAP GTPase-activating activity inhibitors, confirmation, biochemical, ADP Hunter fluorescence, primary and confirmatory (AID 624330;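 note: fluorescence reports GDP produced by GAP-driven GTP hydrolysis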)). Conditions: MgcRacGAP-stimulated Rac1 GTP hydrolysis, at 30 µM, active compounds read high, GST-tagged Rac1 F28L mutant substrate.
Sequence of Rac GTPase-activating protein 1 (Homo sapiens) (Q9H0H5 whole entry, looked up): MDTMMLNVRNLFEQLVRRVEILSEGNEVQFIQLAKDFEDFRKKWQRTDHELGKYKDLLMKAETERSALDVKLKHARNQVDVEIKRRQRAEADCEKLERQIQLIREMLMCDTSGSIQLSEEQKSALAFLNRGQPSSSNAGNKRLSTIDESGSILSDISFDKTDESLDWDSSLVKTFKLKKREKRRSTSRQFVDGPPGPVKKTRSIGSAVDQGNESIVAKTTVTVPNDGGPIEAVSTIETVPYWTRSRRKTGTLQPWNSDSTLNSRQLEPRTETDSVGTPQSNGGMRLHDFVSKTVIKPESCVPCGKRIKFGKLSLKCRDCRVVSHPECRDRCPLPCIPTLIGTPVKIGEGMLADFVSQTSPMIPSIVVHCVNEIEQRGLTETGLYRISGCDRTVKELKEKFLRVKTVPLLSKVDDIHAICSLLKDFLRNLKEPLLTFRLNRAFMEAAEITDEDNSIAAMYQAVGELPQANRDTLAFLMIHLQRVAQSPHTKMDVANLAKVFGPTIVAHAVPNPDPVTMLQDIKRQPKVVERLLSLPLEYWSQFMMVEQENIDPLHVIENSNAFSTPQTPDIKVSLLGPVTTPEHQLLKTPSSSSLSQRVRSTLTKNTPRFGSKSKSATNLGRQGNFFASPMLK

inhibition, inactive:
CCCCNC(=O)c1ccc(CS(=O)(=O)c2ccc(OC)cc2)o1 -10.9%, CCOc1ccc(S(=O)(=O)Nc2ccc(C(=O)NCC(c3ccc(OC)cc3)N3CCOCC3)cc2)cc1 (stereo unspecified) 5.24%, COc1ccc(CN2CCC(=O)N(CCO)CC2)cc1OC 7.88%, O=C(c1ccco1)N1CCN(Cc2cn[nH]c2-c2ccc(F)cc2F)CC1 -5.62%, Cn1c(=O)[nH]c(Nc2ccc(F)cc2)c([N+](=O)[O-])c1=O 8.12%, Cn1c(=O)[nH]c(Nc2ccccc2)c([N+](=O)[O-])c1=O 5.65%, Cc1ccc(C(=O)NCCCNC(=O)c2ccco2)cc1 4.3%, CN(CC(=O)Nc1c(Cl)cccc1Cl)C(=O)C1CCN(C(=O)Nc2ccccc2)CC1 -1.59%, COc1ccccc1CCC(=O)OCC(=O)Nc1ccc(C(N)=O)cc1 -2.01%, Cc1ccc(S(=O)(=O)N2CCCCC2)cc1NC(=O)CSc1nc(N)cc(=O)[nH]1 4.78%, Cc1c(-c2ccccc2)sc(Br)c1C(=O)N1CCOCC1 2.64%, COC(=O)c1c(N)sc(C(=O)N2CCOCC2)c1C 8.37%, Cc1ccc(N(C(C)C(=O)O)S(=O)(=O)c2cccnc2)cc1 (stereo unspecified) 4.39%, COc1ccc(/C=C2\C(=O)ON=C2c2ccccc2)cc1 24.6%, CN(C)/C=C1\C(=O)ON=C1c1ccccc1 11.7%, Cc1ccc(C2=NOC(=O)/C2=C\c2ccccc2)cc1 8.59%, O=C1ON=C(c2ccccc2)/C1=C\c1ccco1 19.1%, O=C1ON=C(c2ccccc2)/C1=C/c1cccnc1 3.82%, COc1cc([N+](=O)[O-])ccc1-c1ccc(/C=C2\C(=O)ON=C2c2ccccc2)o1 25%, Cc1ccc(C2=NOC(=O)/C2=C\C=C\c2ccccc2)cc1 6.67%, O=C1ON=C(c2ccccc2)/C1=C/c1ccc(-c2ccccc2[N+](=O)[O-])o1 7.69%, Cc1ccc(CNS(=O)(=O)NCc2ccc(Cl)cc2)cc1 0.28%, COc1ccc(N2CCN(C(=O)COC(=O)CCS(=O)(=O)c3ccc(C)cc3)CC2)cc1 20.8%, O=S(=O)(c1ccc2ccccc2c1)N1CCNCC1 11.3%, COc1ccc(CNC(=O)CN(C(=O)CCC(=O)Nc2ccccn2)c2cccc(C)c2C)cc1 6.1%, CCc1nnc(NC(=O)CSc2nnc3ncccn23)s1 4.86%, CC(=O)Nc1cccc(NC(=O)CSc2n[nH]c(-c3ccccc3)n2)c1 2.62%, O=[N+]([O-])c1ccccc1S(=O)(=O)N1CCCc2ccccc21 -4.93%, O=c1c(O)c(-c2ccc(O)c(O)c2)oc2cc(O)cc(O)c12 24.2%, COc1ccc(-c2coc3cc(O)ccc3c2=O)cc1 -1.73%, O=c1c(O)c(-c2cc(O)c(O)c(O)c2)oc2cc(O)cc(O)c12 -51.5%, O=c1c(O)c(-c2ccccc2)oc2cc(O)cc(O)c12 9.81%, COc1ccc(-c2oc3cc(O)c(OC)c(O)c3c(=O)c2OC)cc1O 26.4%, COc1c(-c2ccc(O)cc2)oc2cc(O)cc(O)c2c1=O 8.09%, O=c1cc(O)c2ccc(O)cc2o1 11.2%, O=c1c(-c2ccc(F)cc2)coc2cc(O)ccc12 2.56%, CC1(C)CC(=O)C(N=Nc2ccc3ncsc3c2)=C(O)C1 9.23%, Cc1cc(C)c(/C([O-])=C(/C(=S)Nc2ccc(SC(F)F)cc2)[n+]2ccccc2)cc1C -14.3%, Cc1cc(C(=O)N2CCCC(N3CCN(c4cccc(Cl)c4)CC3)C2)n(C)n1 (stereo unspecified) 9.25%, O=C(COc1ccccc1)N[C@@H]1c2ccccc2CC[C@@H]1OCc1ccccc1 3.68%, CCN(C(=S)NC(=O)c1ccco1)c1cccc2ccccc12 15.5%, N/C(Cc1ccc(Cl)cc1Cl)=N\OC(=O)Cc1cccs1 6.38%, O=C(COc1ccc(-c2nnco2)cc1)NC1CCS(=O)(=O)C1 (stereo unspecified) 2.22%, Cn1c(SCC(=O)N2CCc3ccccc3C2)nnc1-c1cccs1 -0.2%, COc1cc(/C=C2/CCc3ccccc3C2=O)cc(OC)c1OC 4.12%, COc1cccc(/C=C2\CCc3ccccc3C2=O)c1 7.06%, COc1cc(C=C2C(=O)c3ccccc3C2=O)ccc1O 15.4%, COc1cc(/C=C2\CCc3ccccc3C2=O)cc(OC)c1OC 4.54%, COc1ccc(/C=C2\CCc3ccccc3C2=O)cc1O 12.2%, COc1cc(C=C2C(=O)c3ccccc3C2=O)cc(OC)c1 5.79%, Cc1nc(NCC(c2ccccc2)N(C)C)c2c(C)c(C)sc2n1 (stereo unspecified) 7.93%, C=CCNC(=O)CN1CCN(Cc2ccc3c(c2)OCO3)CC1 6.33%, O=C(NNc1ccccc1[N+](=O)[O-])NC1CCCCC1 2.65%, Cc1ccc(NC(=O)CCn2c(=O)c3cccn3c3ccccc32)cc1C 7.75%, CN(CC(=O)Nc1ccccc1N1CCCC1)S(=O)(=O)c1ccc(F)cc1 3.64%, CCOC(=O)NNC(=O)c1[nH]c2ccc(Br)cc2c1-c1ccccc1 9.63%, O=C(O)c1cccc(Nc2nc(C(F)(F)F)nc3ccccc23)c1 2.84%, OCCN(CCO)c1ccc(C(c2ccccc2Cl)c2ccc(N(CCO)CCO)cc2Cl)c(Cl)c1 4.93%, OCCN(CCO)c1cc2c3ccccc3ccc2c2ccccc12 16%, CC(Oc1cc2oc(=O)c3c(c2cc1Cl)CCCC3)C(=O)NCCN1CCOCC1 (stereo unspecified) 11.2%, CCC(C)c1ccc(NC(=S)NCCn2cc(Cl)cn2)cc1 (stereo unspecified) 10.6%, CC(NCc1ccc(S(N)(=O)=O)cc1)C(=O)N1CCc2ccccc21 (stereo unspecified) 16.2%, CC1Cc2ccccc2N1C(=S)Nc1ccc(S(N)(=O)=O)cc1 (stereo unspecified) 10.7%, CCOC(=O)N1CCN(c2c(N3CCN(c4ccc(F)cc4)CC3)c(=O)c2=O)CC1 6.14%, O=C(CCCn1c(=S)[nH]c2cc3c(cc2c1=O)OCO3)NCCc1ccccc1Cl 9.48%, Nc1ccc(C(=O)Nc2ccc(Nc3ccncc3)cc2)cc1 5.48%, Cc1ccc(Nc2nc(-c3ccncc3)cs2)cc1 8.27%, Clc1ccc(Nc2nc(-c3ccncc3)cs2)cc1 9.41%, Nc1ccc(Nc2ccncc2[N+](=O)[O-])cc1 8.85%, CSc1cc(/C=N/O)c(SC)s1 3.21%, CCCn1c2ccccc2c2cnn(CC(=O)N3CCN(C4CCCCC4)CC3)c(=O)c21 10.4%, O=C(O)c1cc([N+](=O)[O-])cc([N+](=O)[O-])c1N1CCN(c2cccc(C(F)(F)F)c2)CC1 -6.28%, COc1ccc(N(C(=O)COc2ccc(C)cc2)S(=O)(=O)c2ccc(C)cc2)cc1 3.97%, O=C1/C(=C/c2ccc(Br)cc2)Oc2cc(O)ccc21 7.31%, COc1ccc(/C=C2\Oc3cc(OCC(N)=O)ccc3C2=O)cc1OC 10.9%, O=C1/C(=C/c2cccc(F)c2)Oc2cc(O)ccc21 6.11%, CC(C)(C)c1ccc(/C=C2\Oc3cc(O)ccc3C2=O)cc1 5.28%, O=C(COC(=O)CNC(=O)c1ccc(Br)cc1)NCCC1=CCCCC1 11.9%, Cc1cccc2cc(CN(CC(C)C)S(=O)(=O)c3ccccc3)c(=O)[nH]c12 8.17%, O=c1c2ccccc2c(C=Nc2ccc(Cl)cn2)c(O)n1-c1cc(Cl)ccc1N1CCOCC1 12.5%, Brc1cc2[nH]cnc2c2ccccc12 8.14%, Oc1ccc2c(c1)c1ccccc1c1ncccc21 17.4%, CCN(CC(=O)Nc1c(F)cccc1F)C(=O)c1cccc(S(=O)(=O)N(C)c2ccccc2)c1 2.67%, COC(=O)C=CSC(=S)C1CCCC1=N (stereo unspecified) 6.77%, COc1ccccc1-c1cn(-c2ccccc2)c(=S)[nH]1 10.3%, N#CCCn1c(SCC(=O)c2c[nH]c3ccccc23)nc2ccccc21 15.1%, Cc1nn(-c2cc(C(F)(F)F)ccc2Cl)c2nc(C(Cl)(Cl)Cl)[nH]c(=O)c12 9.52%, COc1ccc(C2C3=C(CC(C)(C)CC3=O)Oc3ncn(Cc4ccccc4)c(=N)c32)cc1 (stereo unspecified) 2.61%, COC(=O)C(=Cc1ccc(OCc2ccc([N+](=O)[O-])cc2)c(OC)c1)C(=O)OC 13.9%, COc1cc(/C=C/C(=O)O)ccc1OCc1ccc([N+](=O)[O-])cc1 7.48%, C/C(N)=C(/C#N)C(=O)CSc1nnc(SCc2ccc(Cl)cc2)s1 2.43% and 2.31%, COc1cc(C(=O)NNC(=O)CNC(=O)C2CCCCC2)ccc1OC(C)C 0.59%, Cc1ccc(S(=O)(=O)N2[C@@H](c3ccc(F)cc3)C(C(=O)O)=C[C@H]2CC2CCCC2)cc1 11%, CCOc1ccc(NC(=O)CCN2C(=O)c3cccc([N+](=O)[O-])c3C2=O)cc1 3.27%, Cc1ccc(NC(=O)CN2C(=O)c3ccccc3C2=O)cc1 10.7%, O=C(CN1C(=O)c2ccccc2C1=O)Nc1ccccc1 1.35%, CN1CC(=O)N(CC(=O)NCc2ccc(F)cc2)c2ccccc2C1=O 1.75%, CN(C)c1ccc(NC(=O)CN2C(=O)CC(c3ccccc3)=Nc3ccccc32)cc1 30.9%, COc1ccc(NC(=O)CCN2C(=O)c3cccc([N+](=O)[O-])c3C2=O)cc1 6.66%, CN(C)c1ccc(NC(=O)CN2CCc3ccccc3C2)cc1 14.3%, CN1CC(=O)N(CC(=O)Nc2ccc(F)cc2)c2ccccc2C1=O -12.2%
